Test results published in the supplement of paper PMC3334620.
Over roughly 33,000 sequences, “E-score (-0.5 to 0.5)” has its median near -0.04; the highest 2% begin near 0.36. The list comes from a sample in which the highest values are over-represented; it also holds similar and randomly drawn sequences.

Target: T1, Hmlalpha2 (UniProt P0CY09)
T1 sequence: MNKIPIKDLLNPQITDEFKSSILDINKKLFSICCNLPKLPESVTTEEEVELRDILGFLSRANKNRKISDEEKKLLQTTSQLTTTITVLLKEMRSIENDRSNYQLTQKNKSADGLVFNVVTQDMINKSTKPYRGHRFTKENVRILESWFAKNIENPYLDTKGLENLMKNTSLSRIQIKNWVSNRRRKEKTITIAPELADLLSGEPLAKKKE
Assay: PBM E-score (8-mer binding enrichment) (E-score (-0.5 to 0.5)); higher = stronger / more preferred TF binding
Conditions: protein concentration: 200 nM; construct: GST-full length
Experimental: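 Universal 'all 10-mer' protein binding microarrays (Agilent AMADID 015681) probed with GST-tagged S. cerevisiae TFs (full-length or DBD) made by in vitro transcription/translation (PURExpress), about 100-200 nM. Bound TF was detected with fluorescent anti-GST. Each ungapped 8-mer (which stands for itself and its reverse complement) is scored by the PBM enrichment score (E-score), a modified Wilcoxon-Mann-Whitney statistic from -0.5 to +0.5, computed with the Universal PBM Analysis Suite. Scale: above 0.35 generally sequence-specific binding.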

Sequence | PBM E-score
GTTTCAGA | -0.0374
GCTGAATA | 0.0885
AATCTGAA | 0.102
AAGTGCCG | 0.00934
AGACACGG | 0.228
ATACACCA | 0.215
ATGGTCAC | -0.0853
GGGTTGGA | -0.133
ACTTGTAA | 0.381
ATGAAACC | 0.0645
CCTACAAA | 0.0287
GTTGTTGA | 0.259
GCCAGGAC | -0.269
TATGTACA | 0.429
CAACTAAA | 0.176
CGGCGGCC | -0.188
ATCCACAT | 0.158
CTCATGTA | 0.454
CTATACAG | 0.0549
CACGTTGG | 0.109
AGGGTGAC | -0.182
GCTGTGAA | 0.0585
CATATGTA | 0.356
CACCTCAC | 0.0105
ACACGTTC | 0.303

Sequence | PBM E-score
AAGCCAAC | 0.00741
ACTAAGTC | -0.157
AGTCGGGG | -0.191
CGTGTTCC | 0.2
TAATATTA | 0.379
ATGTTGAG | 0.33
GTAACATA | 0.355
CACCGCTA | -0.0146
GCATTGAC | 0.0683
TAATTTCA | 0.182
GCGCAAGA | -0.0432
CACACAAG | 0.248
GGATGTAA | 0.397
CAAACATG | 0.34
GCAAGCGA | 0.0703
CGACATGC | 0.311
GTTTACTA | 0.356
CACGTAAC | 0.196
CTGTTTTA | 0.0458
CTCCAGGC | -0.185
GCATGATA | 0.116
TATTACAA | 0.416
CCATTACA | 0.435
TCCCAGGA | -0.361
ACGTACAT | 0.381

Sequence | PBM E-score
AGTAACAT | 0.295
ACTGCTCG | -0.0631
ACATGATC | 0.426
AGTACATG | 0.415
ACGATTAC | 0.383
CTTGCTTC | 0.0506
AGTGCACC | -0.2
CCAGTAGC | -0.157
AAGCATGC | 0.117
TGAAGCAA | 0.0475
CGCTTGCA | -0.0244
ATTCTTAA | 0.148
GCGTAAGC | 0.183
AACATTGC | 0.191
ATTAGTAA | 0.206
ACACACGC | 0.288
CAGTACCG | -0.142
AGAGCGGG | -0.166
ACTGCCTC | -0.0994
AGTGCAGG | -0.159
ACAACACC | 0.182
ACTCTATC | -0.0301
TATACAGA | 0.251
GTAATACA | 0.397
GTTTCCCA | -0.0865

Sequence | PBM E-score
ACACAGCC | 0.317
ACGGACAT | -0.0204
CCTATGAA | -0.065
ACAACAGG | 0.155
CGTTATAA | 0.222
ATTACAGG | 0.352
TCCGCCGA | -0.0873
TATGTTAA | 0.459
TACATGCA | 0.438
GCTAACAA | 0.164
ACAACACT | 0.248
CCATACAC | 0.145
TCAGGAGA | -0.123
CTGATTAC | 0.369
AAGTAATG | 0.196
AATATACA | 0.34
AGTACACC | 0.115
ATGAGAAA | 0.0401
AAAACACA | 0.333
CCAGGAGG | -0.191
CGAAAGAA | -0.0556
TCTAAGCA | -0.0643
CGTGTTAA | 0.481
TCGACTCA | 0.0619
CATGTACA | 0.458

Sequence | PBM E-score
ACACGCGT | 0.43
ACACGCAC | 0.382
GTGTTTAA | 0.351
AGTCGGGA | -0.192
AATACGTA | 0.317
ACGACATA | 0.134
ATGTTTAA | 0.387
TGTATACA | 0.428
TGTACAAA | 0.422
ATGTGTGA | 0.202
GTTCAACA | 0.367
CCTAGCGC | -0.102
ATTACAAA | 0.414
ACCATGTA | 0.467
CTTGCGTA | 0.286
CAACGGTC | -0.0538
GAATTACA | 0.444
CAGTGTTA | 0.212
ACTAACAC | 0.293
GGATGTCA | 0.133
CCAGGTAC | -0.122
AACGCAGG | 0.0539
AGATTGTG | 0.0599
CATTTACC | 0.144
AACATGCT | 0.396

Sequence | PBM E-score
GCTCAACC | -0.147
CTATTCCC | -0.203
AGTAGTCA | -0.00856
AGAAAGCG | -0.00586
ATTTTACA | 0.41
ATCTGGGG | -0.267
GCATAGCC | -0.0671
AGAGAGCA | -0.234
CACACACA | 0.228
CTACAGAG | 0.184
TGTTGAAA | 0.37
CCACGATA | -0.11
ACAACAAA | 0.284
TCTTTGCA | 0.0746
CCTCCCGC | -0.0916
ACCGTGAT | -0.0701
CTATGTTA | 0.414
CGATGTTA | 0.353
CAAGAATG | -0.0486
AGATAGAA | -0.166
CCGTGTTA | 0.44
ATGTTTGC | 0.166
CACACGTC | 0.166
ATAACCAC | -0.0123
AATCCGGT | -0.0356

Sequence | PBM E-score
GACACAAA | 0.14
GTACATAC | 0.362
AAGATCAG | -0.187
CGCGTTAC | 0.212
AAACATCA | 0.278
AAAACATG | 0.434
CACTGCGA | -0.0249
GAAGTCTC | -0.247
TGGTCCAA | -0.192
CATACATA | 0.329
GCTCAGAA | -0.0102
AGGTTGGG | -0.0364
AGTGCTCG | -0.187
CTATGCTC | -0.27
AAGATACC | -0.0459
TGTGGGAA | 0.00853
CCCTTAGA | -0.353
ATTAAACA | 0.322
CGCCTGGC | -0.0832
CCGTTAAC | 0.0773
GTACGACA | 0.196
CGGTCAGA | -0.199
